In PubChem BioAssay (NCATS):
Where “and” joins values, the source holds several entries; their conditions need not be identical. Equal values may be shown once. Records with an inconclusive call do not appear. Some compounds were tested as several samples or in several runs, with calls that do not always agree. Calls of active or inactive are those of the source. The call rests on the fitted dose curve; in most records, active means well fitted cell-killing curve with a large enough effect; inconclusive means small, poorly fitted or top-dose-only effect, or effect the other way; inactive means flat fitted curve, though single readings scatter. Peptide text beside a SMILES is read from it.

The compounds below were run on CASKI (assay: Primary qHTS to identify gynecologic anti-cancer compounds using libraries of approved drugs and bioactive compounds (AID 1345084; further: nearly all actives have a fitted effect of over 55% in size)). Conditions: Gynecologic cancer cell panel viability, ATPlite luminescence, 48 h; series mostly up to 57.5 µM; activity change, negative = cytotoxicity: at the top concentration.
Procedure, shortened: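 Cell viability after 48 h drug treatment, ATPlite luminescence readout; five doses.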
On the % scale 0 is the no-effect control and ±100 the full control effect; potency means the concentration at half of the fitted maximal effect.

SMILES	activity change, negative = cytotoxicity	Potency
CCC[C@@H]1C[C@@H](C(=O)N[C@@H]([C@H]2O[C@H](SC)[C@H](O)[C@@H](O)[C@H]2O)[C@@H](C)O)N(C)C1	-0.939% (inactive)	
COc1ccc(C2(C#N)CCC(C(=O)O)CC2)cc1OC1CCCC1 (configuration not stated)	18.9% (inactive)	
CC(=O)Nc1ccc(O)cc1	-18.3% (inactive)	
Nc1ccc(S(N)(=O)=O)cc1	3.51% (inactive)	
O=C(c1ccccc1)c1ccc2n1CCC2C(=O)O (configuration not stated)	1.91% (inactive)	
CCN(CC)C(=S)SSC(=S)N(CC)CC		35.5 µM (active) and inactive
CCN(CCO)CCCC(C)Nc1ccnc2cc(Cl)ccc12 (configuration not stated)	22.4% [at 6.55 µM] (inactive) and 10.4% [at 6.55 µM] (inactive)	
Clc1ccc(C(Cn2ccnc2)OCc2ccc(Sc3ccccc3)cc2)c(Cl)c1 (configuration not stated)	-3.03% (inactive)	
COCCCN1CCC(NC(=O)c2cc(Cl)c(N)c3c2OCC3)CC1	-1.71% (inactive)	
O=C(O)CCNC(=O)c1ccc(N=Nc2ccc(O)c(C(=O)O)c2)cc1	-2.55% (inactive)	
CCCc1cc(=O)[nH]c(=S)[nH]1	-1.9% (inactive)	
Oc1ccc(OCc2ccccc2)cc1	-4.45% (inactive)	
Cc1cccc(C)c1OCC(=O)N[C@@H](Cc1ccccc1)[C@@H](O)C[C@H](Cc1ccccc1)NC(=O)[C@H](C(C)C)N1CCCNC1=O	1.7% (inactive)	
COC(=O)[C@H](Cc1ccccc1)NC(=O)[C@@H](N)CC(=O)O (H-Asp-Phe-OMe)	-1.7% (inactive)	
COc1cc2nc(N3CCN(C(=O)C4CCCO4)CC3)nc(N)c2cc1OC (configuration not stated)	-0.701% (inactive)	
NS(=O)(=O)c1cc(C(=O)O)c(NCc2ccco2)cc1Cl	3.41% (inactive)	
Cc1cc(=O)oc2cc(O)ccc12	-9% (inactive)	
